SMARCA2 activ: SMARCA2 (BRM) function activators, primary screen, cell-based, luminescence, high throughput; MG213 cells, MMTV-luciferase reporter, dexamethasone, overnight; activation, % at 9.1 µM; 370,000 compounds, 1% hits; in the data active means activation above about 7.8%;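 further: 0% = vehicle wells and 100% = reference activator wells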
JMJD2C inh: inhibitors of GASC-1 histone demethylase, primary screen, biochemical, fluorescence, DELFIA europium. Lysine-specific demethylase 4C (Homo sapiens), Q9H3R0. GST-JMJD2C(1-420) H3K9me3 demethylation. inhibition, % at 2.35 µM. 330,000 compounds, 0.069% hits;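 active means more than half of a compound's replicate wells show inhibition beyond 50%, single wells judged on their own value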;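 further: signal counts dimethyl H3K9 product captured on neutravidin plate; 0% = median of DMSO wells and 100% = 0.3 times that DMSO median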
ALR inh: inhibitors of human ALR sulfhydryl oxidase, primary screen, biochemical, H2O2 detection, HRP-luminol luminescence, single point. FAD-linked sulfhydryl oxidase ALR (Homo sapiens), P55789. purified ALR, DTT oxidation. inhibition, % (no concentration beside the values). 290,000 compounds, 3.8% hits;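 active means mean replicate inhibition above about 79%, with every replicate also reaching it, limit read from the data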
Target sequence (P55789 whole entry, looked up): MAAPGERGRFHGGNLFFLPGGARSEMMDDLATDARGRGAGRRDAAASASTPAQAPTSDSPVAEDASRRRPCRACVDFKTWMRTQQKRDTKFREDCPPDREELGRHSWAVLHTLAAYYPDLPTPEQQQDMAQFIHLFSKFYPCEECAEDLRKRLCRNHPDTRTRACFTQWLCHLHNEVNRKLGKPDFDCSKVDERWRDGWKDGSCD
Granule exo inh: LAMP-1 surface exposure blockers, TALL-104 cells – cell-based, flow cytometry, MLPCN library, primary screen. TALL-104 LAMP-1 surface exposure; cells stimulated with thapsigargin and PMA. inhibition, % at 10 µM. 360,000 compounds, 0.66% hits. AID 651702, 2012;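 active means inhibition above about 55%, limit read from the data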
beta cell repl: inducers of MIN6 beta-cell proliferation, primary screen, ATP luminescence, uHTS; 330,000 compounds, 0.29% hits; proliferation, % at 10 µM; AID 2380, 2010; MIN6 cells proliferation, ATPlite luminescence, 48 h; cells starved in 0.2% serum; 100% = growth in 10% serum;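 active means compounds whose signal lies at least 3.5 SD above the mean of all wells on their plate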;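 further: 0% = DMSO-treated cells in low-serum medium and 100% = 10% serum control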
PfM18AAP inh: PfM18AAP inhibitors, malaria aminopeptidase, primary screen, biochemical, QFRET, recombinant enzyme; M18 aspartyl aminopeptidase (Plasmodium falciparum 3D7); H-Glu-NHMec fluorogenic cleavage; inhibition, % at 7.35 µM; 290,000 compounds, 1.2% hits; AID 1822, 2009;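 active means inhibition above the campaign mean inhibition over all tested compounds plus 3 SD, cut at about 28% in these data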;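 further: 0% = plate median of test compound wells and 100% = 2 mM ZnCl2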
* hit, by the source's call. Only some compounds are listed: those with a hit (about 5.4% of all), similar ones and a draw of the others.

Cc1oc(-c2ccc(Cl)cc2)nc1CS(=O)CC(=O)NCc1ccc2c(c1)OCO2 (configuration not stated) was read as SMARCA2 activ -2, JMJD2C inh -16, ALR inh 58, Granule exo inh 3, beta cell repl -2 and PfM18AAP inh 0.
CCc1cc(=O)oc2c(CN3CCN(C)CC3)c(O)ccc12 was read as SMARCA2 activ 1, JMJD2C inh -1, ALR inh -3, Granule exo inh 6, beta cell repl 1 and PfM18AAP inh 14.
For COC(=O)CSc1[nH]c2ccccc2c1[N+](=O)[O-] the results were SMARCA2 activ 2, JMJD2C inh -9, ALR inh 100*, Granule exo inh -1, beta cell repl 1 and PfM18AAP inh -4.
Screening CC(=O)Nc1ccc(S(=O)(=O)NNc2cccc(C)c2)cc1 returned SMARCA2 activ -3, JMJD2C inh -17, ALR inh 99*, Granule exo inh -4, beta cell repl -2 and PfM18AAP inh 14.
COc1cc(/C=C/C(=O)OCC(=O)NC(=O)NC(C)C)ccc1OCC#N was read as SMARCA2 activ -3, JMJD2C inh 6, ALR inh -2, Granule exo inh 0, beta cell repl 2 and PfM18AAP inh 3.
Screening O=C(O)c1cccc(NC(=O)c2ccc3c(c2)C(=O)N(c2ccccc2)C3=O)c1 returned SMARCA2 activ 3, JMJD2C inh -11, ALR inh 16, Granule exo inh 10, beta cell repl -5 and PfM18AAP inh -9.
`Cc1cccc(C)c1NS(=O)(=O)c1cc2c3c(c1)CCN3C(=O)CC2` gave SMARCA2 activ -2, JMJD2C inh -16, ALR inh -3, Granule exo inh 1 and beta cell repl 2.
CC12CN3CC(C)(CN(C1)C3c1ccc(Br)cc1O)C2 (configuration not stated) was read as SMARCA2 activ 1, JMJD2C inh -1, ALR inh 99*, Granule exo inh 0, beta cell repl -1 and PfM18AAP inh 6.
`CC(C)c1ccc(NC2CCCN(C(=O)CCN3CCCCO3)C2)cc1` (configuration not stated) gave SMARCA2 activ -2, JMJD2C inh -1, ALR inh 79*, Granule exo inh -4, beta cell repl 5 and PfM18AAP inh -1.
For Cc1ccc(N/C=C/C(=O)C(C)(C)C)c(O)c1 the results were JMJD2C inh 8, ALR inh 83*, Granule exo inh 3, beta cell repl -3 and PfM18AAP inh 11.
For C=CCOC(=O)N[C@H](c1cccc(OC)c1)[C@H](C)/C=C/CC(=O)OC the results were SMARCA2 activ -1.
Cc1ccc2c(c1)c1c3n2CCN(C(=O)C2CC2)C3CCC1 (configuration not stated) was read as SMARCA2 activ 1, JMJD2C inh 3, ALR inh -26, Granule exo inh -1, beta cell repl 2 and PfM18AAP inh 0.
For CN1C(=O)CC(C(=O)O)SC1=Nc1cc(Cl)c(O)c(Cl)c1 (configuration not stated) the results were SMARCA2 activ -2, JMJD2C inh -3, ALR inh 99*, Granule exo inh 1, beta cell repl -2 and PfM18AAP inh -4.
`S=c1nc(-c2ccccc2)n(-c2ccccc2)[nH]1` gave SMARCA2 activ 1, JMJD2C inh 4, ALR inh inconclusive, Granule exo inh -7, beta cell repl 3 and PfM18AAP inh 30*.
`O=c1oc(-c2ccc(F)cc2)nc2ccsc12` gave SMARCA2 activ -2, JMJD2C inh -27, ALR inh 83*, Granule exo inh 1, beta cell repl 0 and PfM18AAP inh -4.
For COc1ccc([C@H]2/C=C\CN(C(=O)CC(C)(C)C)[C@@H](C)C(=O)N2Cc2ccc(F)cc2)cc1 the results were SMARCA2 activ 0, JMJD2C inh -3, ALR inh 0, Granule exo inh -4 and beta cell repl -6.
Screening CCOC(=O)c1ccc(N2Cc3ccccc3C2=NC(=O)c2ccncc2)cc1 returned SMARCA2 activ 8, Granule exo inh 1 and PfM18AAP inh -8.
For COC(=O)C1CCN(C(=O)CN2C(=O)NC(CCc3ccccc3)C2=O)CC1 (configuration not stated) the results were SMARCA2 activ -1, JMJD2C inh -7, ALR inh 99*, Granule exo inh 1, beta cell repl -2 and PfM18AAP inh 1.

Bioassay records (PubChem BioAssay)
